Measurements taken from the supplement of paper PMC6555819.

How the values were obtained:
Assay in all cases: PBM binding z-score (relative to random genomic background probes); higher = stronger binding; sequences stand for … in GC…GCGATTGACAGCGTAGAATGAAGG
[1] = system: RARb homodimer (NR concentration 270 nM)
Summary of the method: (§1)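 The probes on custom Agilent 4×180K protein-binding microarrays were double-stranded, with 34-nt variable regions bearing direct-repeat seeds, single-nucleotide variants, half-site ablations and random human genomic background sequences. Incubation lasted 1 h with ligand-free nuclear receptor dimers in PBS pH 7.4, 2% milk, 0.02% Triton X-100, 1 mM DTT, 0.2 mg/mL BSA and 0.4 mg/ml salmon testes DNA. Antibodies against each partner (one per run) detected bound dimers, and fluorescence scans were regression-normalized. Binding z-scores take the random background probes as reference.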

[2] = system: RARg:RXRa (NR concentration 270 nM, RXRa partner concentration 90 nM)
Summary of the method: as §1

[3] = system: RARg homodimer (NR concentration 270 nM)
Summary of the method: as §1

[4] = system: RXRa DBDmut IVT, anti-RXR (DBD mutation: RXRa K156A/R161A, NR concentration 90 nM)
Summary of the method: as §1

[5] = system: RXRa homodimer (NR concentration 180 nM)
Summary of the method: as §1

[6] = system: THRa:RXRa (NR concentration 90 nM, RXRa partner concentration 90 nM)
Summary of the method: as §1

[7] = system: THRa homodimer (NR concentration 90 nM)
Summary of the method: as §1

[8] = system: VDR homodimer (NR concentration 270 nM)
Summary of the method: as §1

| Sequence | PBM binding z-score [1] | PBM binding z-score [2] | PBM binding z-score [3] | PBM binding z-score [4] | PBM binding z-score [5] | PBM binding z-score [6] | PBM binding z-score [7] | PBM binding z-score [8] |
| --- | --- | --- | --- | --- | --- | --- | --- | --- |
| AATACAGGGTCATTAGGCCAGAGTAGGTACGAAT | 2.95 | 4.94 | 4.39 | 3.84 | 5.53 | 3.28 | 1.07 | 3.17 |
| CTATGTAGGTTAAGGGGGTCATCCAGTTTGAAAG | 4.02 | 5.27 | 4.17 | 2.11 | 5.94 | 3.97 | 1.94 | 4.9 |
| CGAACTAGGTCACCAGGACAGTGTAGAGGTTGGA | 3.53 | 4.35 | 5.47 | 1.65 | 3.25 | 3.47 | 2.14 | 0.343 |
| CCTAGCAGGCCAGGGTCACCCAAGCATTTCGCTT | 3.34 | 3.95 | 2.98 | -0.0851 | 4.34 | 3.44 | 1.71 | 1.35 |
| GCTGCTAGGTCAACTGATGGTCAGCTAGAGCTCG | 3.68 | 5.23 | 5.53 | 1.73 | 2.87 | 3.1 | 1.07 | 0.0219 |
| CGTCCAAGGTCATAAGAGGTCAGTGAAGACAGAT | 5.16 | 7.1 | 7.88 | 4.16 | 7.05 | 5.23 | 3.25 | 5.57 |
| ATATGTAGGTTAGGGTCATGCAGAAAGTAGGGAA | 3.55 | 4.44 | 3.61 | 2.02 | 5.67 | 4.25 | 3.53 | 2.78 |
| CGAACTAGGTCAAAGGAAAGTGAAAGGCGACGTA | 2.25 | 3.46 | 4.01 | 1.15 | 2.39 | 1.95 | 0.083 | 0.538 |
| TCGAGTAGGTAACGGGGGCATTCAGGGATGAAGA | 1.54 | 2.02 | 1.09 | 1.75 | 1.74 | 3.76 | 1.33 | 2.49 |
| CTCTGTAGGTTAAGGGGGTCATTCAGTTTGAAAG | 3.87 | 5.32 | 4.07 | 2.52 | 5.91 | 3.86 | 2.34 | 5.47 |
| CGAACTAGGTCAGCAGGACAGTGAAGAGGTTGGA | 2.84 | 2.91 | 3.91 | 0.0956 | 1.51 | 2 | 0.264 | -0.272 |
| CCGAGTAGGTTACGAGGGGGGATTCAGTGCGAAT | 1.82 | 2.43 | 1.99 | 1.88 | 1.24 | 3.19 | 1.76 | 1.94 |
| CGAAATAGGTCAAAGGACAGTGAAAGGCGACGTA | 3.4 | 4.97 | 5.11 | 1.3 | 4.58 | 2.4 | -0.113 | 0.355 |
| CCTTGCGGGTCACTGACAGGTTATAGCATTTGGA | 2.97 | 5.46 | 4.17 | 1.77 | 4.49 | 2.8 | 0.354 | 0.664 |
| TCTCGGAGGACACGAAGGTCAAAGCTTTCCAGAG | 4.15 | 4.3 | 4.3 | 1.15 | 3.26 | 3.4 | 1.44 | 2.67 |
| TCTTGTTGATCAAAGGTTAAGAAAGCCGAAGCCT | 1.89 | 1.64 | 1.11 | 0.76 | 2.64 | 1.58 | -0.291 | 0.435 |
| CTATGTAGGTTAAAGGGGTCATTCAGTTTGAAAG | 4.23 | 5.28 | 4.06 | 2.87 | 6.56 | 3.91 | 1.29 | 6.99 |
| CCTACTGGGCCAAAAAGGCCATTGATGCCGATAA | 0.855 | 0.216 | 0.242 | -0.537 | -0.173 | 0.0885 | -0.514 | -0.0566 |
| CTATATAGGTTAAGGGGGTCATTCAGTTTGAAAG | 3.8 | 5.72 | 4.34 | 2.61 | 6.69 | 4.18 | 1.99 | 6.17 |

| Sequence | PBM binding z-score [1] | PBM binding z-score [2] | PBM binding z-score [3] | PBM binding z-score [4] | PBM binding z-score [5] | PBM binding z-score [6] | PBM binding z-score [7] | PBM binding z-score [8] |
| --- | --- | --- | --- | --- | --- | --- | --- | --- |
| GCTGCTAGGTCAGGATGGTCAGCTAACGGGTACG | 2.65 | 2.65 | 3.23 | 0.0831 | 1.18 | 1.7 | 0.189 | 0.124 |
| TAGCCTAGGTCATGGGCCAGTTTACCACGCGAAC | 3.04 | 4.68 | 4.8 | 0.567 | 4 | 3.22 | 1.42 | 0.669 |
| ATCTCTAGGTAAAGTTCAGCGAAAGATCGATAGA | 2.94 | 2.55 | 2.95 | 1.25 | 1.9 | 1.41 | 0.214 | 1.66 |
| CCGACTAGGTTACGAGGGGGCATTCAGTGCGAAT | 2.21 | 2.97 | 2.26 | 1.5 | 1.62 | 3.52 | 0.757 | 3.12 |
| ATATGTAGCTTAAGGGTCATTCAGGTTGGTTCGC | 3.64 | 3.62 | 2.82 | 1.95 | 4.27 | 3.27 | 1.02 | 4.07 |
| CCTACAGGGCCAAGGTCATTGATCAGTCAAAGCA | 3.47 | 3.94 | 3.71 | 1.5 | 3.32 | 3.46 | 1.93 | 2.91 |
| GATACAGGGGCAAGGCCAGAGTACGCGTATTGAT | 1.19 | 0.895 | 1.33 | 0.352 | 0.544 | 0.311 | -0.32 | 0.636 |
| TCGAGTAGGTTCCGGGGGCATTCAGGGATGAAGA | 1.25 | 1.57 | 1.13 | 1.02 | 1.33 | 3.53 | 1.08 | 3.01 |
| AGTCAAAGTTCAGGACGAGGTAATGTAAAGCACG | 3.05 | 4.89 | 4.72 | 3.05 | 3.37 | 3.5 | 1.44 | 2.1 |
| CCTAGATGGTCAGGAGGTCACACACCGGATATGA | 4.09 | 5.06 | 4.28 | 0.392 | 4.73 | 3.5 | 2.26 | 2.68 |
| CCTACTGGGCGATTCAGAGGTCATTGATCATATG | 3.62 | 3.12 | 2.1 | 0.873 | 3.28 | 2.83 | 0.887 | 2.83 |
| CCTTACGGGCCACGAGGTTATAGCACGACGAGCG | 1.17 | 1.33 | 1.07 | -0.516 | 1.28 | 1.25 | 0.458 | 0.543 |
| CGTCCAAGGTCAGAGAGGTCACTGAATGCCGAGT | 5.89 | 7.04 | 7.93 | 3.39 | 6.93 | 4.71 | 3.53 | 6.07 |
| CGAACTATGTCAAGGACAGTGAATCTCCGCACGC | 0.507 | 0.587 | 0.808 | 0.328 | 0.197 | 1.76 | 1.21 | -0.0899 |
| CAAACTAGGTCAAAGGTCAAGGTCGAGCCAACCA | 5.8 | 8.92 | 7.7 | 3.18 | 9.96 | 4.92 | 2.98 | 3.42 |
| CCTTACGGGTCACTTACAGGTTATAGCATTTGGA | 3.2 | 5.65 | 4.51 | 2.19 | 4.62 | 2.95 | 0.577 | 1.66 |
| TCGAGTAGGTTACGGAGGCATTCAGGGATGAAGA | 0.171 | 0.578 | 0.4 | -0.134 | 0.833 | 1.1 | -0.655 | -0.549 |
| CATACAGGGTAAGCTAGGCCAGAGTAGGGACGGC | 0.192 | 0.225 | 0.59 | -0.744 | 0.077 | 1.49 | -0.191 | -0.259 |
| TCGAGTAGGTTGCGGGGGCATTCAGGGATGAAGA | 1.73 | 2.24 | 1.59 | 1.94 | 1.5 | 3.75 | 2.35 | 3.45 |

| Sequence | PBM binding z-score [1] | PBM binding z-score [2] | PBM binding z-score [3] | PBM binding z-score [4] | PBM binding z-score [5] | PBM binding z-score [6] | PBM binding z-score [7] | PBM binding z-score [8] |
| --- | --- | --- | --- | --- | --- | --- | --- | --- |
| CTATGTAGGTTAAGCGGGTCATTCAGTTTGAAAG | 2.58 | 2.62 | 1.94 | 1.29 | 3.17 | 2.56 | 0.448 | 3.14 |
| ATCTCTAGGTAAAGGTCAGTGAAAGATCGATAGA | 4.26 | 4.52 | 5.13 | 0.521 | 4.35 | 2.98 | 0.87 | 1.17 |
| CAAACTAGGTCAAGGTCAAATTCGGTTTGTGCCA | 5.19 | 6.03 | 6.67 | 3.1 | 6.24 | 4.38 | 3.92 | 4.1 |
| ATATGTAGGTTAGGGTCTTTCAGAAAGTAGGGAA | 0.963 | 0.711 | 0.651 | 0.741 | 0.743 | 1.51 | 1.22 | 0.739 |
| TCTAGGAGGACACGAAGGTCAGAGCTTTCCAGAG | 3.47 | 3.15 | 3.8 | 0.842 | 2.01 | 2.61 | 0.635 | 0.851 |
| CAAACTAGGTCACAGAGGTCGAAGTCCGTGCGTA | 4.46 | 5.11 | 5.68 | 2.1 | 4.51 | 4.03 | 2 | 3.88 |
| GCTGCTAGGTCAGGTTGGTCAACTAACGGGTACG | 2.85 | 2.92 | 3.89 | 0.438 | 1.17 | 1.91 | 0.472 | 0.97 |
| CCTAGCAGACCAATCTGGGTCACTCAAGGCTTGA | 1.75 | 0.672 | 0.527 | 0.174 | 0.711 | 2.64 | 0.374 | 0.0917 |
| ATATGTATGTTAGGGTCATTCAGAAAGTAGGGAA | 3.03 | 3.74 | 2.71 | 2.73 | 4.9 | 4.06 | 3.17 | 3.27 |
| CCTTACGGGTCAGTGACAGGTTATAGCATTTGGA | 2.85 | 4.61 | 3.43 | 1.05 | 3.29 | 2.15 | 0.134 | 0.572 |
| ATATGTAGGTTAGGGTTATTCAGAAAGTAGGGAA | 1.72 | 1.45 | 1.05 | 1.06 | 2.13 | 2.45 | 1.52 | 1.23 |
| AGTCAAAGTTCACTAGGCAACGTAAGATTCAGCT | 3.63 | 4.84 | 5.8 | 4.16 | 3.89 | 1.4 | -0.365 | 3.61 |
| TAGCCTAGGTCACGGGCCAGTATACCACGCGAAC | 3.83 | 5.12 | 5.43 | 0.27 | 4.73 | 3.83 | 1.84 | 0.425 |
| TGAATGAGGTGAAAGATCAGGGAACGTGGCGTCG | 0.154 | 1.51 | 0.868 | -0.365 | 2.17 | 2.78 | 0.878 | -0.213 |
| AGTCAAAGTTCACGAGGTAACGTAAGATTCAGCT | 4.91 | 6.34 | 7.02 | 4.45 | 6.24 | 3.61 | 1.34 | 3.84 |
| CTCCAAAGGTCGGTTGAGGTGAGTATACGGATAA | 2.61 | 2.87 | 2.9 | 0.951 | 2.46 | 5 | 1.56 | 0.508 |
| CAAACTAGGTCAAGAGGTCAAAGGCCGCTTCCCG | 5.53 | 8.17 | 7.84 | 2.67 | 7.98 | 4.21 | 2.35 | 4.46 |
| CCGAGTAGGTTACGAGGGGGCAGTCAGTGCGAAT | 2.02 | 2.81 | 2.42 | 0.582 | 1.55 | 3.29 | 0.478 | 1.68 |
